We go through 37 compounds from the antibiotic and cytotoxicity screens of Wong et al. (2023).

Among all 39,000 compounds or so, about 1,500 (3.8%) were called active. This is one part of a sample in which actives are shown more often than they occur.

For the assay, the system named is HSkMC (human skeletal muscle cells). Briefly: cytotoxicity call (relative viability < 0.9). As to conditions: 10 µM.
For `C[C@@H]1CN([C@@H](C)CO)C(=O)c2cc(NC(=O)Nc3ccc(F)cc3)ccc2O[C@@H](C)CCCCO[C@@H]1CN(C)Cc1ccc(C(=O)O)cc1`, the cytotoxicity call was “inactive”.

`O=C(C[C@@H]1CC[C@@H]2[C@H](COC[C@@H](O)CN2C(=O)Nc2ccc(F)cc2)O1)NCCCN1CCOCC1`: the cytotoxicity call was “inactive”.

On to `C[C@H]1CN([C@@H](C)CO)C(=O)c2cccc(NC(=O)Nc3ccc(F)cc3)c2O[C@@H]1CN(C)Cc1ccc(C(F)(F)F)cc1`, for which the cytotoxicity call was “active”.

For the compound `C[C@@H]1CCCCO[C@H](CN(C)Cc2ccccc2)[C@@H](C)CN([C@H](C)CO)C(=O)c2cc(NC(=O)Nc3ccc(C(F)(F)F)cc3)ccc2O1`, the cytotoxicity call is “active”.

Regarding `C[C@@H]1CCCCO[C@@H](CN(C)Cc2ccccc2)[C@H](C)CN([C@@H](C)CO)C(=O)c2cc(NC(=O)C3CCCCC3)ccc2O1`, the cytotoxicity call is “inactive”.

Regarding `CC(C)(C)S(=O)N1Cc2cc(C(=O)N3CCN(Cc4ccccc4)CC3)nc(-c3cccc(-c4cc5ccccc5o4)c3)c2[C@H]1CCO` (some centres not stated), the cytotoxicity call is “active”.

On to `C[C@@H]1CN([C@@H](C)CO)C(=O)c2cc(NS(=O)(=O)c3ccc(Cl)cc3)ccc2O[C@@H]1CN(C)Cc1ccc(C(F)(F)F)cc1`, for which the cytotoxicity call is “active”.

As for `Cc1ccc(S(=O)(=O)N(C)C[C@@H]2Oc3ccc(NS(=O)(=O)c4cn(C)cn4)cc3CC(=O)N([C@@H](C)CO)C[C@H]2C)cc1`, the cytotoxicity call is “inactive”.

Take `C[C@@H]1CN([C@H](C)CO)C(=O)c2cc(NC(=O)Nc3cccc4ccccc34)ccc2O[C@@H](C)CCCCO[C@@H]1CN(C)Cc1ccccc1`: the cytotoxicity call is “inactive”.

Regarding `C[C@@H]1CCCCO[C@@H](CN(C)C(=O)Nc2ccccc2)[C@@H](C)CN([C@H](C)CO)C(=O)c2cc(NS(=O)(=O)c3ccccc3)ccc2O1`, the cytotoxicity call is “inactive”.

On to `C[C@@H]1CCCCO[C@@H](CN(C)C(=O)NC2CCCCC2)[C@H](C)CN([C@@H](C)CO)C(=O)c2cc(NC(=O)Cc3ccccc3)ccc2O1`, for which the cytotoxicity call was “inactive”.

`Cc1ccc(S(=O)(=O)N2C[C@H](O)COC[C@@H]3O[C@H](CC(=O)NCCN4CCCCC4)CC[C@H]32)cc1`: the cytotoxicity call was “inactive”.

On to `C[C@H]1CN([C@@H](C)CO)C(=O)c2cc(NS(=O)(=O)c3ccc(Cl)cc3)ccc2O[C@@H]1CN(C)Cc1ccc(Oc2ccccc2)cc1`, for which the cytotoxicity call was “active”.

For `CN(C)CCCNC(=O)C[C@@H]1C=C[C@@H](NC(=O)Cc2cccnc2)[C@H](CO)O1`, the cytotoxicity call is “inactive”.

Take `CC(C)NC(=O)N(C)C[C@@H]1Oc2ccc(NC(=O)CCCN(C)C)cc2CC(=O)N([C@H](C)CO)C[C@@H]1C`: the cytotoxicity call is “inactive”.

`Cc1cc(C(C)(C)C)c(O)c(C(C)(C)C)c1`: the cytotoxicity call is “active”.

As to `O=C(CCCCCCC(=O)Nc1ccc([C@H]2C[C@H](c3ccccc3)O[C@H](c3ccncc3)O2)cc1)NO`, the cytotoxicity call was “inactive”.

As to `Cc1ccc(S(=O)(=O)Nc2ccc3c(c2)C(=O)N([C@@H](C)CO)C[C@H](C)[C@H](CN(C)Cc2ccc(C(=O)O)cc2)OCCCC[C@H](C)O3)cc1`, the cytotoxicity call is “inactive”.

Turning to `COCC(=O)Nc1ccc2c(c1)C(=O)N(C)C[C@@H](OC)[C@@H](C)CN(Cc1cccc(F)c1)[C@@H](C)CO2`, the cytotoxicity call is “inactive”.

Consider `CN1CCN(C(=O)[C@H]2[C@H](CO)[C@H]3Cn4c(ccc(C5=CCCC5)c4=O)[C@@H]2N3S(C)(=O)=O)CC1`, for which the cytotoxicity call is “inactive”.

In the case of `C[C@@H]1CN([C@H](C)CO)C(=O)c2cc(NS(C)(=O)=O)ccc2O[C@@H](C)CCCCO[C@@H]1CN(C)Cc1ccncc1`, the cytotoxicity call is “inactive”.

For `COc1ccc([C@@H]2CC=CC[C@H](C)Oc3ccccc3C(=O)N(C)[C@@H](Cc3ccccc3)C(=O)N2)c(OC)c1`, the cytotoxicity call is “active”.

On to `C[C@@H]1CCCCO[C@@H](CN(C)Cc2ccc(C(F)(F)F)cc2)[C@H](C)CN([C@@H](C)CO)C(=O)c2cc(NS(=O)(=O)c3ccc(Cl)cc3)ccc2O1`, for which the cytotoxicity call was “active”.

On to `COc1ccc([Si](C)(C)[C@@H]2[C@@H](CCO)O[C@]3(C(=O)N(Cc4ccc(N5C(=O)c6cccc7cccc5c67)cc4)c4ccccc43)[C@H]2C)cc1`, for which the cytotoxicity call is “inactive”.

For `C[C@@H]1CN([C@@H](C)CO)C(=O)Cc2cc(NC(=O)Nc3ccc(C(F)(F)F)cc3)ccc2O[C@H]1CN(C)Cc1ccc(Cl)c(Cl)c1`, the cytotoxicity call was “active”.

In the case of `C[C@H](CO)N1C[C@H](C)[C@H](CN(C)Cc2ccccc2)Oc2ccc(NC(=O)Nc3ccc(C(F)(F)F)cc3)cc2CC1=O`, the cytotoxicity call was “active”.

Take `C[C@H](CO)N1C[C@H](C)[C@@H](CN(C)Cc2ccc(-c3ccccc3)cc2)Oc2ccc(NC(=O)Nc3cccc4ccccc34)cc2C1=O`: the cytotoxicity call is “inactive”.

On to `Cc1ccc(S(=O)(=O)Nc2ccc3c(c2)CC(=O)N([C@H](C)CO)C[C@H](C)[C@H](CN(C)CC2CC2)O3)cc1`, for which the cytotoxicity call was “inactive”.

For the compound `COc1ccc2c3c(n(c2c1)C)[C@H](CO)N(Cc1ccccc1F)C[C@]13CN(C1)C(=O)C1CCOCC1`, the cytotoxicity call was “inactive”.

In the case of `C[C@H]1CCCCO[C@@H](CN(C)S(=O)(=O)c2ccccc2)[C@@H](C)CN([C@@H](C)CO)C(=O)c2cc(NC(=O)Nc3ccc(C(F)(F)F)cc3)ccc2O1`, the cytotoxicity call was “inactive”.

With `O=C1c2c(O)cccc2C(C2OC(CO)C(O)C(O)C2O)c2cc(CO)cc(O)c21` (configuration not stated), the cytotoxicity call is “inactive”.

`CO[C@@H]1CN(C)C(=O)c2ccc(NS(=O)(=O)c3cccc(C)c3)cc2OC[C@@H](C)N(Cc2cc(F)ccc2F)C[C@H]1C`: the cytotoxicity call is “inactive”.

On to `C[C@@H]1CCCCO[C@@H](CN(C)CC2CCCCC2)[C@@H](C)CN([C@H](C)CO)C(=O)c2cc(NC(=O)NC3CCCCC3)ccc2O1`, for which the cytotoxicity call was “inactive”.

For `C[C@H]1CN([C@@H](C)CO)C(=O)c2cc(NS(=O)(=O)c3ccc(Cl)cc3)ccc2O[C@H]1CN(C)Cc1ccc(C(F)(F)F)cc1`, the cytotoxicity call was “inactive”.

For `C[C@@H]1CN([C@H](C)CO)C(=O)Cc2cc(NC(=O)C3CCCCC3)ccc2O[C@H]1CN(C)Cc1ccc(Cl)c(Cl)c1`, the cytotoxicity call was “inactive”.

As for `CO[C@H]1O[C@H](CO)[C@@H](OC(=O)Nc2cccc(F)c2)[C@H](OC(=O)Nc2ccccc2-c2ccccc2)[C@@H]1OC(=O)Nc1ccccc1-c1ccccc1`, the cytotoxicity call was “active”.

For `COc1ccc(C(=O)O)c(O)c1OC`, the cytotoxicity call is “inactive”.
